Test results as given in the supplement of paper PMC10849652.
Of roughly 7,900 targets only a part is listed; those with a hit were picked by preference. About 0.6% of all pairs of compound and target were hits. Unmarked numbers belong to inactive results.

Legend:
Assay in all cases: log2 fold change, soluble protein after heating vs DMSO (PISA); higher = thermal stabilisation; K562 cells, 10 uM, 30 min; active = over 0.2 and 3.5 SD of the protein, either way, in both replicates (recomputed)
saracatinib = compound: CN1CCN(CCOc2cc(OC3CCOCC3)c3c(Nc4c(Cl)ccc5c4OCO5)ncnc3c2)CC1 [saracatinib]
Procedure, shortened: (§1)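 K562 cells at 2×10^6 cells/mL were treated with 10 μM compound for 30 min. Aliquots were heated for 3 min across 48°C-58°C, pooled, and extracted in PBS with 0.5% NP-40 at 4°C; soluble protein was the supernatant after 21,000xg for 90 min. Soluble protein was quantified by TMTpro 16plex LC-MS/MS with channel sums equalised, and reported as log2 fold change in thermal stability against DMSO controls, with values from duplicates.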

sotrastaurin = compound: CN1CCN(c2nc(C3=C(c4c[nH]c5ccccc45)C(=O)NC3=O)c3ccccc3n2)CC1 [sotrastaurin]
Procedure, shortened: as §1

alvocidib = compound: CN1CC[C@H](c2c(O)cc(O)c3c(=O)cc(-c4ccccc4Cl)oc23)[C@H](O)C1 [alvocidib]
Procedure, shortened: as §1

Tubastatin A = compound: CN1CCc2c(c3ccccc3n2Cc2ccc(C(=O)NO)cc2)C1 [Tubastatin A]
Procedure, shortened: as §1

[1] = compound: CNC(=O)C1=CC=CC=C1NC2=NC(=NC=C2Cl)NC3=C(C=C(C=C3)N4CCOCC4)OC
Procedure, shortened: as §1

defactinib = compound: CNC(=O)c1ccc(Nc2ncc(C(F)(F)F)c(NCc3nccnc3N(C)S(C)(=O)=O)n2)cc1 [defactinib]
Procedure, shortened: as §1

rucaparib = compound: CNCc1ccc(-c2[nH]c3cc(F)cc4c3c2CCNC4=O)cc1 [rucaparib]
Procedure, shortened: as §1

[2] = compound: CNc1nc(-c2ccc3c(N)n[nH]c3c2)cc(N2C[C@@H](C(=O)NC3CCCCC3)CC[C@H]2C)n1
Procedure, shortened: as §1

encorafenib = compound: COC(=O)N[C@@H](C)CNc1nccc(-c2cn(C(C)C)nc2-c2cc(Cl)cc(NS(C)(=O)=O)c2F)n1 [encorafenib]
Procedure, shortened: as §1

[3] = compound: COC(=O)[C@H](CCSC)NC(=O)C1=C(C=C(C=C1)NC[C@H](CS)N)C2=CC=CC=C2
Procedure, shortened: as §1

filanesib = compound: CON(C)C(=O)N1N=C(c2cc(F)ccc2F)S[C@@]1(CCCN)c1ccccc1 [filanesib]
Procedure, shortened: as §1

zotarolimus = compound: CO[C@H]1C[C@@H]2CC[C@@H](C)[C@@](O)(O2)C(=O)C(=O)N2CCCC[C@H]2C(=O)O[C@H]([C@H](C)C[C@@H]2CC[C@H](n3cnnn3)[C@H](OC)C2)CC(=O)[C@H](C)/C=C(\C)[C@@H](O)[C@@H](OC)C(=O)[C@H](C)C[C@H](C)/C=C/C=C/C=C/1C [zotarolimus]
Procedure, shortened: as §1

idasanutlin = compound: COc1cc(C(=O)O)ccc1NC(=O)[C@@H]1N[C@@H](CC(C)(C)C)[C@](C#N)(c2ccc(Cl)cc2F)[C@H]1c1cccc(Cl)c1F [idasanutlin]
Procedure, shortened: as §1

alisertib = compound: COc1cc(Nc2ncc3c(n2)-c2ccc(Cl)cc2C(c2c(F)cccc2OC)=NC3)ccc1C(=O)O [alisertib]
Procedure, shortened: as §1

gefitinib = compound: COc1cc2ncnc(Nc3ccc(F)c(Cl)c3)c2cc1OCCCN1CCOCC1 [gefitinib]
Procedure, shortened: as §1

[4] = compound: COc1cccc2cc(-c3nc([C@H]4CC[C@H](C(=O)O)CC4)n4ncnc(N)c34)[nH]c12
Procedure, shortened: as §1

pictilisib = compound: CS(=O)(=O)N1CCN(Cc2cc3nc(-c4cccc5[nH]ncc45)nc(N4CCOCC4)c3s2)CC1 [pictilisib]
Procedure, shortened: as §1

[5] = compound: COC1=CC=C(C=C1)CN2C=CC3=C2C=C(C=C3)C(=O)NO
Procedure, shortened: as §1

[6] = compound: COc1cc2nc(-c3cc(F)ccc3O)nc(N[C@@H]3CNC[C@H]3C(C)(C)O)c2cc1OC
Procedure, shortened: as §1

lapatinib = compound: CS(=O)(=O)CCNCc1ccc(-c2ccc3ncnc(Nc4ccc(OCc5cccc(F)c5)c(Cl)c4)c3c2)o1 [lapatinib]
Procedure, shortened: as §1

Chain of UniProt Q9NQX7 (Q9NQX7 whole entry, looked up): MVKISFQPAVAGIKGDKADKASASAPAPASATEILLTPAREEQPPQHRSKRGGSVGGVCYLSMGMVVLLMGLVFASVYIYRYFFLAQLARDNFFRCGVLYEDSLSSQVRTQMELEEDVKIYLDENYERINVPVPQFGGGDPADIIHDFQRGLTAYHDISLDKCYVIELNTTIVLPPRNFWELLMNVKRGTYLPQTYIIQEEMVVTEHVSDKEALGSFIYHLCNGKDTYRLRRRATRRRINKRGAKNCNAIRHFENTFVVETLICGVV
Chain of UniProt Q8WVP7 (Q8WVP7 whole entry, looked up): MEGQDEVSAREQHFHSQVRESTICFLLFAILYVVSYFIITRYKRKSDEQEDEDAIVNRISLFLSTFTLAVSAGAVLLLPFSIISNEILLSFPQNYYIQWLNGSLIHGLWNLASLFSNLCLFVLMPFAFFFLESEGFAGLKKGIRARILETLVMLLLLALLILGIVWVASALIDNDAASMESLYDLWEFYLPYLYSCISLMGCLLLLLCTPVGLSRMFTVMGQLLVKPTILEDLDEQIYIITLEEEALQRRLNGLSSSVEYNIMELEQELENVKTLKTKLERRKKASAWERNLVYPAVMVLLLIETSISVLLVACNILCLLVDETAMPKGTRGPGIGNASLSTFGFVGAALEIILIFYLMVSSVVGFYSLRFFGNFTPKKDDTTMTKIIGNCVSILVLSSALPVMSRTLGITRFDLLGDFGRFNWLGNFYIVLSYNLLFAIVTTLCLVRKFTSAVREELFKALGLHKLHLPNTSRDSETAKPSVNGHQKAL
Chain of UniProt O43934 (O43934 whole entry, looked up): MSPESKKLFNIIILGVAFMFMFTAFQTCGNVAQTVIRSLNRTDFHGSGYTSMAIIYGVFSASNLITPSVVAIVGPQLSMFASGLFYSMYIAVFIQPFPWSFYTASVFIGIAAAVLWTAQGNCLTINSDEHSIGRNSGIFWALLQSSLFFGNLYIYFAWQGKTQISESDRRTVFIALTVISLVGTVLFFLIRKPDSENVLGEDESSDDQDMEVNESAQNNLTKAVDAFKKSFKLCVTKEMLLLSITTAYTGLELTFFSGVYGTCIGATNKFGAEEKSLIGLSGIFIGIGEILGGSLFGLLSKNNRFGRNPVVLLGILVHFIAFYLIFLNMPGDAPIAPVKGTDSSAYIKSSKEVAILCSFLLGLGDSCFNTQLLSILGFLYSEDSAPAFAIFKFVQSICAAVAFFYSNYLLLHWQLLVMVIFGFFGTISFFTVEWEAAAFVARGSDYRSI
Chain of UniProt Q9Y5V3 (Q9Y5V3 whole entry, looked up): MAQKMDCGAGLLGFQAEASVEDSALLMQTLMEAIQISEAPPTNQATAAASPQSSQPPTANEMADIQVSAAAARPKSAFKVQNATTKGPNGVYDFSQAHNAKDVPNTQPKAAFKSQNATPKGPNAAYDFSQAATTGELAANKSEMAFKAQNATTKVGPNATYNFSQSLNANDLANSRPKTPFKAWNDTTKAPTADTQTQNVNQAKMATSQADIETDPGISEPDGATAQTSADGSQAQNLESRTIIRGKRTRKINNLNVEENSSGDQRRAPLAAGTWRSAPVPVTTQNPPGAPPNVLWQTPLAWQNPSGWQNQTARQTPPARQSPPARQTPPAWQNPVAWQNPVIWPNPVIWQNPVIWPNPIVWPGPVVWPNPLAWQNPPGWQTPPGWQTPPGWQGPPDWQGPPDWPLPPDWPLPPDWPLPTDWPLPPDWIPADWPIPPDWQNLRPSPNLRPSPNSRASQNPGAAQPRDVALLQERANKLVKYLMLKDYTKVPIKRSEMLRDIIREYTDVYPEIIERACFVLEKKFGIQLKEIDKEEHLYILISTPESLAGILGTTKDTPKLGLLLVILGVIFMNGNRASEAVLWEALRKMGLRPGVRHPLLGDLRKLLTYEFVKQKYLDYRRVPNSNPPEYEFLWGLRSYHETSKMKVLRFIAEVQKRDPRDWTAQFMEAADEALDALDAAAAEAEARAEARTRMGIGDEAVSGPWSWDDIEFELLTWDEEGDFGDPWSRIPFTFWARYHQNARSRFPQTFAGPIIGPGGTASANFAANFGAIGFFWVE
Chain of UniProt P55082 (P55082 whole entry, looked up): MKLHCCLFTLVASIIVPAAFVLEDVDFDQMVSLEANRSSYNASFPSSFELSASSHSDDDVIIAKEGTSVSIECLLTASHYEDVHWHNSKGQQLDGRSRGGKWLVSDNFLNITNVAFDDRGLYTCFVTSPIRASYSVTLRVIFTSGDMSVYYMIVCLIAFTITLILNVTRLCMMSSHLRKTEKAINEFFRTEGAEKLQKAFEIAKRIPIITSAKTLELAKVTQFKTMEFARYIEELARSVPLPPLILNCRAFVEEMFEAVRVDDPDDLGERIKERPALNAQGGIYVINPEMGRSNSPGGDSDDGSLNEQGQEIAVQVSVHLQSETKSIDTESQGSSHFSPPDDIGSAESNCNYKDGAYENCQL
Chain of UniProt Q96G25 (Q96G25 whole entry, looked up): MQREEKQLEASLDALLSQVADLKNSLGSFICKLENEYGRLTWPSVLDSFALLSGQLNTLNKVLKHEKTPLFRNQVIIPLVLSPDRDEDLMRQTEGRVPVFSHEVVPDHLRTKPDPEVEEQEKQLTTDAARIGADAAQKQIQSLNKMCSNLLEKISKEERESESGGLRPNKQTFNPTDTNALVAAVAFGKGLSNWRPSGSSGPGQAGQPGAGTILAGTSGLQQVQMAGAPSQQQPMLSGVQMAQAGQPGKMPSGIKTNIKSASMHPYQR
Chain of UniProt P52333 (P52333 whole entry, looked up): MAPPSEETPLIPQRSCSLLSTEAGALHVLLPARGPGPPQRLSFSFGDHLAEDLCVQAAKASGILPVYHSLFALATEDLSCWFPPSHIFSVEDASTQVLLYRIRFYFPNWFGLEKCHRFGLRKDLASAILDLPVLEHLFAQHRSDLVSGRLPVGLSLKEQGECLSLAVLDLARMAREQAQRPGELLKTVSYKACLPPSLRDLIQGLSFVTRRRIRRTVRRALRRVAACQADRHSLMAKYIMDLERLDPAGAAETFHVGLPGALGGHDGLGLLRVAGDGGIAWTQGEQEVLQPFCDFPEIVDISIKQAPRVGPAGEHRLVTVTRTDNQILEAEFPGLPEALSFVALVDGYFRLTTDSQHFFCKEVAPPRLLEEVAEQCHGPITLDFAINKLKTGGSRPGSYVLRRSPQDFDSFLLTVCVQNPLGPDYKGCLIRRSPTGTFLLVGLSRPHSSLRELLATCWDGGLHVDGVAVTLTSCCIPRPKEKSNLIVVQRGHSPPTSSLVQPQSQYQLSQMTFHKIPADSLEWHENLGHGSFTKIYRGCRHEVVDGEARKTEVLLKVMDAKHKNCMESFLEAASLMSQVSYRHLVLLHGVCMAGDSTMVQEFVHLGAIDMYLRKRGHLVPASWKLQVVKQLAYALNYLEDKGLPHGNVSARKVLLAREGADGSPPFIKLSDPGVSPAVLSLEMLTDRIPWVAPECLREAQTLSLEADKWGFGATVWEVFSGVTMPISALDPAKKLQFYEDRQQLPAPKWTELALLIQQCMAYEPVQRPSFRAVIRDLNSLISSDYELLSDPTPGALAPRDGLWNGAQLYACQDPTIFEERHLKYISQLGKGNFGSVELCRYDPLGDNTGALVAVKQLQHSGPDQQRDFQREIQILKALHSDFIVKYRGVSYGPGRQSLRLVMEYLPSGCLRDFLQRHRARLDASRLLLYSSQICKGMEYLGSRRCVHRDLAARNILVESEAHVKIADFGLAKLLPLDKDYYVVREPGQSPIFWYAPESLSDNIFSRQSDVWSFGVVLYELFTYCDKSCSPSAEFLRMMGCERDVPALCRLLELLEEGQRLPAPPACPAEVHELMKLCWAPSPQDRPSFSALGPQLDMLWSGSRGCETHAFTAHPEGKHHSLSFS
Chain of UniProt O43513 (O43513 whole entry, looked up): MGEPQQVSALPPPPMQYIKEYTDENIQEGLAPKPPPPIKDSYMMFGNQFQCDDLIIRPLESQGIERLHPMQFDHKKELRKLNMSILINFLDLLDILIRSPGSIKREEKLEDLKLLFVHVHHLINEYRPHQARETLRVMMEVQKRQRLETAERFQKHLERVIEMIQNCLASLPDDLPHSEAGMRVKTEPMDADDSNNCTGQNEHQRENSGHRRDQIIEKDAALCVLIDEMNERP

Target | log2 fold change (saracatinib) | log2 fold change (sotrastaurin) | log2 fold change (alvocidib) | log2 fold change (Tubastatin A) | log2 fold change [1] | log2 fold change (defactinib) | log2 fold change (rucaparib) | log2 fold change [2] | log2 fold change (encorafenib) | log2 fold change [3] | log2 fold change (filanesib) | log2 fold change (zotarolimus) | log2 fold change (idasanutlin) | log2 fold change (alisertib) | log2 fold change (gefitinib) | log2 fold change [4] | log2 fold change (pictilisib) | log2 fold change [5] | log2 fold change [6] | log2 fold change (lapatinib)
KMT2C isoform 3 (UniProt Q8NEZ4) | -0.026 | -0.02 | -0.084 | -0.029 | 0.009 | -0.043 | -0.043 | -0.046 | -0.012 | 0.035 | 0.029 | -0.028 | 0.012 | -0.028 | 0.058 | -0.027 | 0.229 | – | – | –
MFAP3 (UniProt P55082) | 0.088 | 0.019 | – | 0.068 | – | 0.306 | – | 0.002 | – | -0.189 | -0.092 | – | 0.192 | – | – | – | – | – | – | –
MED7 (UniProt O43513) | -0.026 | 0.151 | -0.072 | -0.145 | -0.056 | -0.015 | – | -0.006 | – | 0.012 | -0.01 | 0.07 | -0.159 | – | -0.022 | – | – | -0.021 | -0.049 | -0.116
LRBA, A0A494BZW2 | -0.005 | 0.065 | 0.015 | -0.42 | -0.368 | – | -0.055 | -0.008 | 0.041 | – | -0.136 | -0.127 | -0.207 | 0.001 | -0.026 | 0.046 | 0.095 | 0.006 | 0.453 | -0.097
ITM2C (UniProt Q9NQX7) | -0.007 | -0.072 | 0.034 | – | 0 | 0.039 | – | -0.003 | – | -0.045 | -0.275 | -0.047 | -0.061 | – | -0.092 | – | -0.149 | – | -0.12 | -0.045
JAK3 (UniProt P52333) | -0.03 | -0.042 | 0.004 | -0.016 | 0.116 | 0.003 | – | -0.158 | – | -0.056 | -0.019 | 0.018 | – | 0.052 | -0.047 | -0.02 | -0.056 | -0.216 | -0.083 | 0.01
MED8 isoform 2 (UniProt Q96G25) | 0.003 | 0.044 | 0.007 | – | 0.039 | -0.031 | 0.04 | -0.131 | -0.024 | 0.141 | 0.033 | -0.004 | 0.095 | -0.088 | -0.034 | -0.041 | – | -0.11 | -0.154 | 0.058
LMBR1 isoform 3 (UniProt Q8WVP7) | 0.085 | -0.004 | -0.06 | 0.079 | -0.045 | -0.104 | – | -0.009 | – | 0.132 | -0.267 | -0.033 | 0.156 | 0.016 | – | 0.029 | 0.043 | -0.165 | -0.218 | -0.043
MFSD11 (UniProt O43934) | 0.092 | 0.085 | -0.029 | 0.005 | – | -0.033 | -0.002 | -0.127 | -0.047 | -0.015 | -0.464 (active) | -0.003 | -0.055 | -0.009 | -0.064 | -0.002 | 0.02 | -0.029 | -0.046 | 0.041
MAGED1 isoform 2 (UniProt Q9Y5V3) | -0.073 | -0.196 | 0.002 | – | 0.015 | 0.036 | – | 0.117 | – | 0.197 | 0.264 | 0.001 | 0.054 | – | 0.228 | – | – | – | -0.058 | 0.034
